{"source": "PubChem BioAssay AID488969", "about": "(Vanderbilt High Throughput Screening Facility, 2010)", "note": "The full ranking holds about 110,000 compounds; the median of “z-score” is about -0.1, and the highest 2% start at about 2. For the sample, the highest values were picked, then their nearest neighbours and some compounds at random. Active and inactive are the calls of the source.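 How the source made its calls: active means z-score in the third read window above 3 or below -3; inactive means the rest.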"}
{"molecular_target": "Metabotropic glutamate receptor 8 (Rattus norvegicus) (UniProt P70579)", "sequence (P70579 whole entry, looked up)": "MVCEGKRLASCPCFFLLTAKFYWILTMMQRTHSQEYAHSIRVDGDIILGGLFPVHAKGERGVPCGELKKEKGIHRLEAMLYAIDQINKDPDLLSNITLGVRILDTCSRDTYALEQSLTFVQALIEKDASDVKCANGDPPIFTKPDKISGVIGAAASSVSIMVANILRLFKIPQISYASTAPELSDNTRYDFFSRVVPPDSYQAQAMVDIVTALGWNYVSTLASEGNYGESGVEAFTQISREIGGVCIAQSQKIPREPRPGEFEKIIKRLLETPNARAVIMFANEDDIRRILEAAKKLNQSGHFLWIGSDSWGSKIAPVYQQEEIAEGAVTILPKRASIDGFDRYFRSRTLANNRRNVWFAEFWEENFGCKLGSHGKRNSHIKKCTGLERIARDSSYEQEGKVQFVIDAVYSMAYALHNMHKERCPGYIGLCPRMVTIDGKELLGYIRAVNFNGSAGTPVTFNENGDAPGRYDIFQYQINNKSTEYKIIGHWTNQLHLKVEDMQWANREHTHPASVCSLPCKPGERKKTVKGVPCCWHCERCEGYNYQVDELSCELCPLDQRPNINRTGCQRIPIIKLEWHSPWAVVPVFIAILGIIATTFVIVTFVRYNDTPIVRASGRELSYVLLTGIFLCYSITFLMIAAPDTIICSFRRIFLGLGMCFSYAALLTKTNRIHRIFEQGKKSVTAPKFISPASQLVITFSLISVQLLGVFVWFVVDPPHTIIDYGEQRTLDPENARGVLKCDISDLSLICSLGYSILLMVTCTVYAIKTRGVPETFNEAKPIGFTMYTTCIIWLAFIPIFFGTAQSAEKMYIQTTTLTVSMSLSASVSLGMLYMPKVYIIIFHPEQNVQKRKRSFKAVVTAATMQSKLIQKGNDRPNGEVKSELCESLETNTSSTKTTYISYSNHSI", "assay": "mGluR8 Gi/Go-coupled signaling modulation – cell-based, rat, thallium flux, HTS, primary screen (AID 488969)", "conditions": "HEK293 rat mGluR8, GIRK (G protein-gated inwardly rectifying potassium channel) thallium flux, FluoZin2; at 10 µM; stronger effect = higher value; submaximal glutamate (EC20) added with thallium"}
{"smiles": "C=CCNC(=O)c1cc(Cl)ccc1Cl", "z-score": 0.018}
{"smiles": "O=C(COc1ccccc1Cl)NCCCN1CCOCC1", "z-score": 1.3}
{"smiles": "CCN(CCNC(=O)C1CCN(Cc2nc(-c3ccc(Cl)cc3)oc2C)CC1)c1ccccc1", "z-score": 1.3}
{"smiles": "CCn1c(COc2ccc(C)cc2)nnc1SCc1nc2ccccc2[nH]1", "z-score": -0.0293}
{"smiles": "COC(=O)c1sccc1NC(=O)Cc1ccc(Br)cc1", "z-score": -0.0914}
{"smiles": "S=C(NCc1ccco1)N/N=C/c1ccccc1Cl", "z-score": 2.22}
{"smiles": "CCCCC(=O)NC(=S)NNC(=O)CC#N", "z-score": -0.265}
{"smiles": "CCn1c(SCc2nc3sc(C(=O)O)c(C)c3c(=O)[nH]2)nc2ccccc21", "z-score": -0.449}
{"smiles": "CC1=NN(C(N)=S)C(=O)C1N=Nc1c(C)cc(C)cc1C", "note": "(configuration not stated)", "z-score": 0.119}
{"smiles": "Cc1cc(C)nc(/N=C2\\NC(=O)CC3C(=O)NCCN23)n1", "note": "(configuration not stated)", "z-score": -0.12}
{"smiles": "COc1ccc(C)cc1NC(=O)c1ccccc1NS(=O)(=O)c1cccc2cccnc12", "z-score": 2.02}
{"smiles": "C=CCn1c(-c2ccccc2)c[nH]c1=S", "z-score": 0.229}
{"smiles": "CCc1nc(C)cn1S(=O)(=O)c1cc(Br)c(C)cc1OC", "z-score": -0.193}
{"smiles": "CN1CCN(CCCNC(=O)c2ccc3c(c2)N(Cc2ccccc2)CCS3)CC1", "z-score": 0.775}
{"smiles": "O=C(Nc1ccc2c(c1)OCO2)C1CCN(C(=O)CSc2ncnc3ccccc23)CC1", "z-score": -0.185}
{"smiles": "O=C(O)CC(Cc1ccccc1)c1ccc2c(c1)OCO2", "note": "(configuration not stated)", "z-score": 0.249}
{"smiles": "CC(=O)Nc1nc2c(F)cccc2s1", "z-score": 0.033}
{"smiles": "CCCSc1cc(NCCOC(C)=O)c([N+](=O)[O-])c2nonc12", "z-score": 2.48}
{"smiles": "COc1ccc(-n2c(N)c(C(=O)NCc3cccnc3)sc2=S)cc1", "z-score": 0.463}
{"smiles": "O=c1c(O)c(-c2cccs2)oc2ccccc12", "z-score": "17.2 (active)"}
{"smiles": "CC1CCN(c2ccc(NC(=S)NC(=O)c3ccco3)cc2)CC1", "z-score": "4.93 (active)"}
{"smiles": "Cc1nc(CS(=O)c2ccc(Cl)cc2)cc(NCc2ccc(Cl)cc2Cl)n1", "note": "(configuration not stated)", "z-score": 0.31}
{"smiles": "COc1ccccc1NC(=O)COc1ccc(Br)cc1CO", "z-score": 2.95}
{"smiles": "Oc1csc(Cc2nc(-c3ccc4ccccc4c3)cs2)n1", "z-score": -0.78}
{"smiles": "CCOC(=O)N1CCN(Cc2nc3c(c(=O)n(C)c(=O)n3C)n2Cc2ccccc2C)CC1", "z-score": -0.27}
{"smiles": "Cc1cc(C)c2nc(SCC(=O)NCCC3=CCCCC3)cc(C)c2c1", "z-score": "3.98 (active)"}
{"smiles": "COc1cccc(N(CC(=O)N/N=C(\\C)c2cccs2)S(C)(=O)=O)c1", "z-score": -0.154}
{"smiles": "COC(=O)c1ccc(C(C(=O)NCc2ccccc2)N(Cc2ccco2)C(=O)c2cnccn2)cc1", "note": "(configuration not stated)", "z-score": 0.053}
{"smiles": "CC(=O)c1cn(CC(=O)NCc2ccco2)c2ccccc12", "z-score": -0.774}
{"smiles": "C=CCn1c(SCC(=O)Nc2ccc3c(c2)OCO3)nc2ccccc2c1=O", "z-score": 0.212}
{"smiles": "O=C(N/C(=N\\O)c1ccccc1)Nc1ccc(Cl)cc1", "z-score": 2.01}
{"smiles": "Cc1cccc(NC(=S)NC(=O)/C=C/c2ccco2)n1", "z-score": 0.626}
